From PubChem BioAssay come the findings set out here.

Several values for one entry are separate records, joined by “and”; a condition that tells them apart may be missing. Equal values may be shown once. Records with an inconclusive call do not appear. Activity calls are given as the source filed them. Rule as the data show it, unless noted: active = inhibition above about 80%; inactive = the rest.

Assay [1] concerns Neuropilin-2 / VEGF-C interaction (human). As to the kind of experiment: small molecules blocking Neuropilin-2/VEGF-C interaction – biochemical, microplate binding format, z-score (AID 743281; call rule not given here). As to conditions: microplate NRP2/VEGF-C binding assay; stronger effect = lower value.
Assay [2] is described as follows: growth inhibition, single agents and combos, LFS_MB_1R, cell-based, cisplatin or BGB combos, synergistic combos for chromothripsis tumors (AID 1671452).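 Also: cells exposed for 96 hours before readout.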 As to conditions: LFS_MB_1R medulloblastoma cells, stronger effect = higher value.
Assay [3] can be described thus: growth inhibition, single agents and combos, CRL2098, cell-based, BGB or cisplatin IC20 combos, synergistic combos for chromothripsis tumors (AID 1671454).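 Also: cells exposed for 96 h before readout; 0% = vehicle DMSO and 100% = killing by high DMSO.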 As to conditions: CRL2098 osteosarcoma cells, drug combinations, stronger effect = higher value.
Assay [4] can be described thus: growth inhibition, single agents and combos, HD-MB03, cell-based, BGB or cisplatin IC20 combos, synergistic combos for chromothripsis tumors (AID 1671455; in the data active = inhibition above about 83%;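 also: 0% = vehicle DMSO and 100% = high DMSO as cytotoxic control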). As to conditions: HD-MB03 medulloblastoma cells, stronger effect = higher value.
The nature of assay [5]: growth inhibition, single agents and combos, UWB1.289, cell-based, BGB or cisplatin combos, synergistic combos for chromothripsis tumors (AID 1671456).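 Also: cells exposed to compound for four days; 0% = vehicle DMSO and 100% = killing by high DMSO.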 As to conditions: UWB1.289 ovarian carcinoma cells, stronger effect = higher value.
Assay [6] in a line: growth inhibition, single agents and combos, LFS_MB_2R, cell-based, cisplatin combos, synergistic combos for chromothripsis tumors (AID 1671457).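 Also: cells exposed to compound for four days before readout.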 As to conditions: LFS_MB_2R medulloblastoma cells, stronger effect = higher value.
A short description of assay [7]: UWB1.289_BRCA1 ovarian cancer growth, cell-based, BGB or cisplatin combinations (AID 1671459). As to conditions: UWB1.289 BRCA1 ovarian carcinoma, drug combinations, stronger effect = higher value.
A short description of assay [8]: drug combination toxicity in non-malignant astrocytes – cell-based, BGB or cisplatin IC20 combos, cytotoxicity control for chromothriptic childhood tumor combination screen (AID 1671460).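 Also: cells exposed to compounds for 96 hours before viability readout; 0% = vehicle and 100% = killing control.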 As to conditions: Human astrocytes, viability inhibition, drug combinations, at 0.5 µM, stronger effect = higher value.
The nature of assay [9]: viability loss in pontine glioma line – cell-based, SU-DIPG-XIII, MIPE5.0, CellTiter-Glo, qHTS, dose response (AID 1347064; cut-off not given, nearly all actives have AC50 up to about 23 µM;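 as to AC50: cells exposed to compound for 48 hours before the viability read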). As to conditions: CellTiter-Glo ATP luminescence. In general terms: In ATP-based viability assays light output follows the ATP content of the culture.
The nature of assay [10]: compounds altering HSF1 focus formation in cells – imaging, Selleck Cancer Library (AID 1347162; in the data active = plate-normalised HSF1 focus index below about 0.46). As to conditions: human cells, HSF1 nuclear foci imaging, at 10 µM; SSMD: measured here: HSF1 foci SSMD mean; cell count: measured here: cell number; plate-normalised HSF1 focus index: stronger effect = lower value.
A short description of assay [11]: viability loss in pontine glioma line – cell-based, SU-DIPG-XXV, MIPE5.0, CellTiter-Glo, qHTS, dose response (AID 1347065; cut-off not given, nearly all actives have AC50 up to about 26 µM;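 also: cells exposed to compound for 48 hours before ATP readout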). As to conditions: CellTiter-Glo ATP luminescence.
The target of assay [12] is ATP-dependent translocase ABCB1 (Homo sapiens) (UniProt P08183). As to the kind of experiment: P-glycoprotein substrate transport blockade – cell-based (AID 377; in the data active = fluorescence slope change above about 50%). As to conditions: MDR1-expressing cells, fluorescent substrate accumulation slope; stronger effect = higher value; concentration not given here.
ATP-dependent translocase ABCB1 (Homo sapiens), sequence (P08183 whole entry, looked up): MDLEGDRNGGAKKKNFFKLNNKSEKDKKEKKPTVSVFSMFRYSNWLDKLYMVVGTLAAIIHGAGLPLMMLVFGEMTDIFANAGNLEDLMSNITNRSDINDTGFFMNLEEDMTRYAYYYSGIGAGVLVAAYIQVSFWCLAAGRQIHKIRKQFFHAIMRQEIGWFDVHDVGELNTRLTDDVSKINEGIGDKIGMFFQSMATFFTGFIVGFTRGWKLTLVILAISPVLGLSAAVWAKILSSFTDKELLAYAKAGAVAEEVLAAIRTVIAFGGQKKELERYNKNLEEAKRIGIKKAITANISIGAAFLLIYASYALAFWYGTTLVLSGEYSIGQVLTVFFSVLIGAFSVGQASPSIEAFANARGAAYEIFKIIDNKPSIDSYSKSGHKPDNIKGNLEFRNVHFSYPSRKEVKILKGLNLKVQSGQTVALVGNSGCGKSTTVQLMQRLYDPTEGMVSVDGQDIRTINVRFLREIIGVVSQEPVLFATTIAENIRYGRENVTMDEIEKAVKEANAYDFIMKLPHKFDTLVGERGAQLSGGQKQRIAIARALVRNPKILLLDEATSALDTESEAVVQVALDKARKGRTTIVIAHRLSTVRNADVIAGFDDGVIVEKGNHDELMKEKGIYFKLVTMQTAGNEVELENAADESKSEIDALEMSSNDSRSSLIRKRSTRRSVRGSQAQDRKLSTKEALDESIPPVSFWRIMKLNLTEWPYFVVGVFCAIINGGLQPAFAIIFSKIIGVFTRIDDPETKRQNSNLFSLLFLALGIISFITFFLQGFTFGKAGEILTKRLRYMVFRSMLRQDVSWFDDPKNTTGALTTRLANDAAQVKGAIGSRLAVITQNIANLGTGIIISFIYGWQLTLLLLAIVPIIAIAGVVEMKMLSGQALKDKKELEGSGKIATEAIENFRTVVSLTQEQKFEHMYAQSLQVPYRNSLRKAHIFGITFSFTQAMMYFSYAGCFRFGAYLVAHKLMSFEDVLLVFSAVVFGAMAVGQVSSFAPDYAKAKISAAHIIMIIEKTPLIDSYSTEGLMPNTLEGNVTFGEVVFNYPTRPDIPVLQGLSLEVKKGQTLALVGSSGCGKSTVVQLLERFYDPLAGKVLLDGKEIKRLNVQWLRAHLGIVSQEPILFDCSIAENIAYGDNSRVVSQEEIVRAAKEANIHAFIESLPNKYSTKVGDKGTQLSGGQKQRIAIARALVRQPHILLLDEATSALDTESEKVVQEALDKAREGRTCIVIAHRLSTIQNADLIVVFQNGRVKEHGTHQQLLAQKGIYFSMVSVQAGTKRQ
Assay [13] is described as follows: rescue of PC12 cells from polyQ htt toxicity – LDH release (AID 1610). As to conditions: PC12 mutant huntingtin toxicity, final LDH at 4 uM, stronger effect = lower value. Background: LDH leaks from cells whose membrane has failed.
Where [14] appears, read: measured here: combination with cisplatin, at 0.5 µM.
Where [15] appears, read: measured here: combination with cisplatin, at 5 µM.

Broadly, the inhibition is the relative decrease from the control value, in per cent. For `CCCCCCNC(=O)n1cc(F)c(=O)[nH]c1=O`, the z-score in assay [1] was 0.686 (inactive). Besides, the inhibition was -10.6% (inactive) and -21.3% (inactive) in [2] (at 0.5 µM); -28.1% and 5.33% in assay [2] (measured here: combination with BGB IC40, at 0.05 µM); -15.3% and -53.6% in assay [2] (setting [14]); -40% and -9.49% in assay [2] (setting [15]); -23.4% (inactive) and -30.5% (inactive) in assay [3] (at 0.5 µM); -16.8% and -6.28% in assay [3] (measured here: combination with BGB at IC20, at 0.5 µM). For the same compound, the inhibition in assay [3] (measured here: combination with cisplatin at IC20, at 0.5 µM) was -120% and -21%; in assay [4] (at 0.5 µM), -1.02% (inactive) and -7.18% (inactive); in assay [4] (measured here: combo with BGB at IC20, at 0.5 µM), -21.9% and -3.96%; in [4] (measured here: combo with cisplatin at IC20, at 0.5 µM), 21% and -14.9%; in assay [5] (at 0.5 µM), 5.77% (inactive) and 18.7% (inactive); in assay [5] (measured here: inhibition with BGB combination, at 0.05 µM), -24.4% and -30.3%. In addition, the inhibition is -28.4% and -20.9% in [5] (measured here: inhibition with cisplatin combination, at 0.05 µM); -18.7% (inactive) and -16.7% (inactive) in [6] (at 0.5 µM); -15.8% and -16.6% in [6] (setting [14]); -25.7% and -25.2% in [6] (setting [15]); 34.1% and 35.2% in assay [7] (BGB combination, concentration series, at 5 µM); 11% (inactive) and 22.4% (inactive) in assay [7] (at 0.5 µM). Also, the inhibition in [7] (cisplatin combination, concentration series, at 5 µM) was 14.4% and 26.3%; in assay [8], 7.08% (inactive) and 16.2% (inactive); in assay [8] (measured here: combo with BGB IC20), -8.62% and 3.35%; in assay [8] (measured here: combo with cisplatin IC20), 18.1% and 20.7%.
Take `COc1cc2nc(N(C)CCCNC(=O)C3CCCO3)nc(N)c2cc1OC` (stereo not drawn): the z-score in assay [1] was -0.33 (inactive).
Take `Cc1ncc([N+](=O)[O-])n1CC(C)O` (stereo not drawn): the z-score in assay [1] is 0.376 (inactive).
In the case of `CN1CCCC(n2nc(Cc3ccc(Cl)cc3)c3ccccc3c2=O)CC1` (stereo not drawn), the z-score in assay [1] was 0.519 (inactive).
A word on the AC50: it is the concentration giving half of the maximal activity seen. `Cc1ccc(-c2cc(C(F)(F)F)nn2-c2ccc(S(N)(=O)=O)cc2)cc1`: in [9], the AC50 was 18.6 µM (active). In addition, in [10], the SSMD is -12.9, the cell count amounted to 5490 and the plate-normalised HSF1 focus index was 0.546 (inactive).
As to `NS(=O)(=O)c1cc2c(cc1Cl)NC=NS2(=O)=O`, the compound was classed as inactive in [9] and in assay [11].
`CC(C)(C)NCC(O)COc1cccc2c1C[C@H](O)[C@H](O)C2` (stereo partly drawn): the fluorescence slope change in [12] was 55.3% (active).
On to `OCCN1CCN(CCCN2c3ccccc3Sc3ccc(C(F)(F)F)cc32)CC1`, for which the fluorescence slope change in assay [12] is 91.3% (active). In assay [1], the z-score was 0.247 (inactive). The AC50 is 9.34 µM (active) in assay [9] and 7.42 µM (active) in [11].
Turning to `CN(C)CCOC(c1ccc(Cl)cc1)c1ccccn1` (stereo not drawn), the normalised LDH release in assay [13] came to 0.839.
`CCCNCC(O)COc1ccccc1C(=O)CCc1ccccc1` (stereo not drawn): the fluorescence slope change in [12] was 74.2% (active). In addition, the call in [9] was inactive.
Take `c1ccc2[nH]c(-c3cscn3)nc2c1`: the fluorescence slope change in [12] was 17.8% (inactive). In addition, the result in [11] was inactive.
For `CN(CCOc1ccc(CC2SC(=O)NC2=O)cc1)c1ccccn1` (stereo not drawn), the z-score in assay [1] is 0.0365 (inactive) and -0.614 (inactive). Besides, the call in [11] was inactive. Also, in assay [10], the SSMD was 2.43, the cell count was 7680 and the plate-normalised HSF1 focus index was 1.15 (inactive).
Turning to `NC(=O)c1cnccn1`, in assay [12], the fluorescence slope change is 13.7% (inactive). Further, the compound was classed as inactive in [9] and in [11].
For the compound `OC(CCN1CCCC1)(c1ccccc1)C1CCCCC1` (stereo not drawn), in assay [12], the fluorescence slope change was 70.5% (active).
On the same count and under the same terms, the result for `CCc1cccc2c3c([nH]c12)C(CC)(CC(=O)O)OCC3` (stereo not drawn) reads 73.7% (active); that for `Cc1ccccc1C(OCCN(C)C)c1ccccc1` (stereo not drawn), 22.7% (inactive).
With `O=S(=O)(O)CCS`, the fluorescence slope change in [12] is 5.5% (inactive). The compound was called inactive in [9] and in [11].
In the case of `Cc1ccc(C)c(OCCCC(C)(C)C(=O)O)c1`, the call in [11] was inactive.
On to `Nc1ncn([C@@H]2O[C@H](CO)[C@@H](O)[C@H]2O)c(=O)n1`, for which the half-maximal activity concentration (AC50) in assay [9] was 1.66 µM (active). For the same compound, the AC50 in assay [11] is 2.09 µM (active). In addition, in [10], the SSMD amounted to 1.14, the cell count is 7120 and the plate-normalised HSF1 focus index is 1.04 (inactive).
For `N[C@@H](C(=O)N[C@@H]1C(=O)N2C(C(=O)O)=C(Cl)CS[C@H]12)c1ccccc1`, in assay [1], the z-score was -0.232 (inactive).
